Source: article PMC7862700, “An all-to-all approach to the identification of sequence-specific readers for epigenetic DNA modifications on cytosine”

Assays:
Test in all cases: DAPPL (digital affinity profiling via proximity ligation, sequencing); 10 mM Tris-HCl pH 7.5, 50 mM NaCl, 1 mM DTT, 4% glycerol, room temperature, 30 min; GST-TFs on glutathione beads, 16-mer random dsDNA library, 0.1% formaldehyde crosslink after washing; high values mean tight binding
Settings in all cases: protein: recombinant; tags: N-terminal GST; dsDNA, one strand shown
FLI1 = target: T1, FLI1 (Homo sapiens, UniProt Q01543 1-452)
T1 sequence: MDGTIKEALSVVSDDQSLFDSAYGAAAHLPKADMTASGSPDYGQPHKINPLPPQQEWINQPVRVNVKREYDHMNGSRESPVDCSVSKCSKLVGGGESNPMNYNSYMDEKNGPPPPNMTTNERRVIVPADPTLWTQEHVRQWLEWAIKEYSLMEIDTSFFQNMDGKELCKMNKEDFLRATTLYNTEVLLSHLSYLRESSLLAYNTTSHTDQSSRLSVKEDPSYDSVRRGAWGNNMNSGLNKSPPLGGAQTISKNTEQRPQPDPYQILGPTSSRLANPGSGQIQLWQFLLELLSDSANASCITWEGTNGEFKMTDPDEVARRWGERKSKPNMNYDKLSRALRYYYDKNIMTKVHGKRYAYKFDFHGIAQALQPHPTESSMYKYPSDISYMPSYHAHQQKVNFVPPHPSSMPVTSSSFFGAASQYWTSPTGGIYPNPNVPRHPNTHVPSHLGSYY
Procedure, shortened: (§1)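 Human transcription factors carrying a GST fusion were produced in yeast, bound to glutathione beads, tagged with DNA barcodes and pooled together with a tag-only sample. Each pool was held with 200 nmole of a random double-stranded 16-mer DNA library in Tris/NaCl/DTT/glycerol buffer for 30 min at room temperature, then washed, crosslinked in 0.1% formaldehyde, proximity-ligated with BsaI/T4 ligase (1 h, 37 °C), PCR-amplified and sequenced on an Illumina NextSeq500. Binding signal is the read frequency of each hexamer for a given factor divided by its frequency in the tag-only sample.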

GABPA = target: T2, GABPA (Homo sapiens, UniProt Q06546 1-454)
T2 sequence: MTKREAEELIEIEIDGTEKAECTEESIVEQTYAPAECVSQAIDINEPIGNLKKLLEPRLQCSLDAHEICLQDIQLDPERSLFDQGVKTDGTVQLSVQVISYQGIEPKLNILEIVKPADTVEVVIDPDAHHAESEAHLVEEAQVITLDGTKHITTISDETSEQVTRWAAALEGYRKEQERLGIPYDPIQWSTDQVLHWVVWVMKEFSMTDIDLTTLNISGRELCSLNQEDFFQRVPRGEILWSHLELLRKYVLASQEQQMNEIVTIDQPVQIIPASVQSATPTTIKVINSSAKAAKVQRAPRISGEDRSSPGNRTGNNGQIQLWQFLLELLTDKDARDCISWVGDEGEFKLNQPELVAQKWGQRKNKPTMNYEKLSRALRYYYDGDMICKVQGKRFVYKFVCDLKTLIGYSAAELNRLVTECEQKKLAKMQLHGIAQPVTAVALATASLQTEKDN
Procedure, shortened: as §1

ELF1 = ELF1 (Homo sapiens, UniProt P32519 1-619)
Chain of ELF1 (P32519 whole entry): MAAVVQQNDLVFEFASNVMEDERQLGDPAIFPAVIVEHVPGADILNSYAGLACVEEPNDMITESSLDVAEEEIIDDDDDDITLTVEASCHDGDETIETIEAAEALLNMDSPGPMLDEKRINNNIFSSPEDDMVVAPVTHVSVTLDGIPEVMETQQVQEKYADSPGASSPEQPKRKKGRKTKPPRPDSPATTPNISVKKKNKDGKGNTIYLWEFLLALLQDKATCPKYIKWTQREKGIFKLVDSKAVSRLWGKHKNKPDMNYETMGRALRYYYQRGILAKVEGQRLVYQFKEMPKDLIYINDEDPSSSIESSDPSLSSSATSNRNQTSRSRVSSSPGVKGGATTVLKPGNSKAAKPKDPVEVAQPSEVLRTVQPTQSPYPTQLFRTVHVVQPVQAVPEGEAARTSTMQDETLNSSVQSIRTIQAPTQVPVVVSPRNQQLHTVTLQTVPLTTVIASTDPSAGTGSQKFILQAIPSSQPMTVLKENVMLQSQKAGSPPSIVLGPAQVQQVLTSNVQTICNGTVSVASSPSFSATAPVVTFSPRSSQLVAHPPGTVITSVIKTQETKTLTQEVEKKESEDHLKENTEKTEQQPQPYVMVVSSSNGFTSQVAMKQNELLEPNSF
Procedure, shortened: as §1

EHF = target: T3, EHF (Homo sapiens, UniProt Q9NZC4 1-300)
T3 sequence: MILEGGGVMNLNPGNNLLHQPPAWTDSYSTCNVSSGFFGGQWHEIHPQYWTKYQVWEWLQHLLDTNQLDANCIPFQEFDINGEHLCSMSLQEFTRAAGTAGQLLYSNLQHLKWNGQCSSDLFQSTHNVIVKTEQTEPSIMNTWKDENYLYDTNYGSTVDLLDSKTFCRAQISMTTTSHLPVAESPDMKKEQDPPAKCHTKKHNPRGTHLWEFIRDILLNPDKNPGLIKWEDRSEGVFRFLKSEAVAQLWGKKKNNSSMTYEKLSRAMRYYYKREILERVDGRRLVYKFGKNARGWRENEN
Procedure, shortened: as §1

SPIB = SPIB (Homo sapiens, UniProt Q01892 1-262)
Chain of SPIB (Q01892 whole entry): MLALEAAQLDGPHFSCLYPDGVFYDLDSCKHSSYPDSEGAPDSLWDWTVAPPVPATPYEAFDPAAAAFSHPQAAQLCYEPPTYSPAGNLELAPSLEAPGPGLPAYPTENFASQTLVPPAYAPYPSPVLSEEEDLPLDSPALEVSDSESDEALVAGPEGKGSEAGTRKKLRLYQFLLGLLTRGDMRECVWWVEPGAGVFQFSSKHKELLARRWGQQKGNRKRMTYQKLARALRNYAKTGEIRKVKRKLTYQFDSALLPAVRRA
Procedure, shortened: as §1

ELK3 = target: T4, ELK3 (Homo sapiens, UniProt P41970 1-407)
T4 sequence: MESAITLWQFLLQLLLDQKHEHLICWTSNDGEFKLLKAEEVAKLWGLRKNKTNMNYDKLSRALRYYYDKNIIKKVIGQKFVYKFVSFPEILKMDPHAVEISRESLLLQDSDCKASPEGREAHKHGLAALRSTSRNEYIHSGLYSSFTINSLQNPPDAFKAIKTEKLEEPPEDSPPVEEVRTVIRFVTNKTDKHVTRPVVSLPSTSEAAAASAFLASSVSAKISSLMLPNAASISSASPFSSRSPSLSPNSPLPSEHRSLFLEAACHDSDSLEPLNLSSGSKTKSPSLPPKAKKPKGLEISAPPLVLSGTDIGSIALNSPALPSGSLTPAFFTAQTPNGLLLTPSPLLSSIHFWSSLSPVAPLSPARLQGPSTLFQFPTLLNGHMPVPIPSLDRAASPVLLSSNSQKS
Procedure, shortened: as §1

ETV5 = ETV5 (Homo sapiens, UniProt P41161 1-510)
Chain of ETV5 (P41161 whole entry): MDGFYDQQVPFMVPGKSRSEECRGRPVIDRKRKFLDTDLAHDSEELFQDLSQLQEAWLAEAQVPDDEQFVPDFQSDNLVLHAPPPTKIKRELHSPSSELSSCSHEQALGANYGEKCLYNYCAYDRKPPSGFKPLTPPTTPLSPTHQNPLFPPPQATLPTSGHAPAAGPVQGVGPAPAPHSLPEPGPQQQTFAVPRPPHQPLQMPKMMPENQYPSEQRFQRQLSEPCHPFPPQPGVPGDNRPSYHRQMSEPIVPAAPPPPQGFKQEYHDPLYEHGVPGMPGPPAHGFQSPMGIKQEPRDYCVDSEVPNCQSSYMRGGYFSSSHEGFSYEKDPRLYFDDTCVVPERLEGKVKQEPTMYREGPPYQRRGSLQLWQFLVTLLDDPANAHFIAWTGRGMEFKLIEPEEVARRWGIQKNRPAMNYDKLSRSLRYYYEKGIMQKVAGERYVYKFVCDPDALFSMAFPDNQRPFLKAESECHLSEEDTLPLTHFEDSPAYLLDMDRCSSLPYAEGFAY
Procedure, shortened: as §1

SPIC = target: T5, SPIC (Homo sapiens, UniProt Q8N5J4 1-248)
T5 sequence: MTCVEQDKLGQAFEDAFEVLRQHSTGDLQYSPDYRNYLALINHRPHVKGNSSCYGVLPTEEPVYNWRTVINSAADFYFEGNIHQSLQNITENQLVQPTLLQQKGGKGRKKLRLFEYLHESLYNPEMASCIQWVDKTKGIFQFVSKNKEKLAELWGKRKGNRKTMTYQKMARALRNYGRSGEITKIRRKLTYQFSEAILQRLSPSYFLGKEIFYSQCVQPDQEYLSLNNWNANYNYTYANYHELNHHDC
Procedure, shortened: as §1

ELF4 = ELF4 (Homo sapiens, UniProt Q99607 1-663)
Chain of ELF4 (Q99607 whole entry): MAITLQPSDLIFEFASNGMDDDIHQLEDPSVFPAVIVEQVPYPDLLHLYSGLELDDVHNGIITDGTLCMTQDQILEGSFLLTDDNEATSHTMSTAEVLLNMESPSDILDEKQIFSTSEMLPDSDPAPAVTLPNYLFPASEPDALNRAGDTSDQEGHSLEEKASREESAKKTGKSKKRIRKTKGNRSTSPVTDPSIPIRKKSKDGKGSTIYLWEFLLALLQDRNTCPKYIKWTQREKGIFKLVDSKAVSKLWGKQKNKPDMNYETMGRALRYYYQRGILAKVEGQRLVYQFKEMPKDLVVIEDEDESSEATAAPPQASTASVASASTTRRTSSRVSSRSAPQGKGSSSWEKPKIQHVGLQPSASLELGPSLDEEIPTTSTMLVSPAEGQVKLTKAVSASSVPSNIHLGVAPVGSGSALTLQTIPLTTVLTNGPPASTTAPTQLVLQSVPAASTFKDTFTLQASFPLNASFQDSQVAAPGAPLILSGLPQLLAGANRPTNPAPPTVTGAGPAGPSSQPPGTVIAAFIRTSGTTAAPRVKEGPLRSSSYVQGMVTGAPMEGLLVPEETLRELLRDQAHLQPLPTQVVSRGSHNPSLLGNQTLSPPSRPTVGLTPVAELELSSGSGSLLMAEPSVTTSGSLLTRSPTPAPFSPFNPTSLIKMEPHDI
Procedure, shortened: as §1

ETV1 = ETV1 (Homo sapiens, UniProt P50549 1-477)
Chain of ETV1 (P50549 whole entry): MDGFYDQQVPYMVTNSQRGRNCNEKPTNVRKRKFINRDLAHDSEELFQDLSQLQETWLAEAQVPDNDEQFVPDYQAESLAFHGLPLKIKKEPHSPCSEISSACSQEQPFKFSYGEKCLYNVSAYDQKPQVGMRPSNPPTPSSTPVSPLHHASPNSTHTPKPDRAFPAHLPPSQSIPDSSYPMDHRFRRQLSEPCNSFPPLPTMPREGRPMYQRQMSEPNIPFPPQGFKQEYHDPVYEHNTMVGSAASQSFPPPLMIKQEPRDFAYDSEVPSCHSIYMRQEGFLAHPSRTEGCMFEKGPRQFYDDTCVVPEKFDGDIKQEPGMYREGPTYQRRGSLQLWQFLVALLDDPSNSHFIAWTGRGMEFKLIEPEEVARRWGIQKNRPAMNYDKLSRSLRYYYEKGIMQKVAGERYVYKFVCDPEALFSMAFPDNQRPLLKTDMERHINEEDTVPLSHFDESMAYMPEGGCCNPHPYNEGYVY
Procedure, shortened: as §1

ETV3L = target: T6, ETV3L (Homo sapiens, UniProt Q6ZN32 1-361)
T6 sequence: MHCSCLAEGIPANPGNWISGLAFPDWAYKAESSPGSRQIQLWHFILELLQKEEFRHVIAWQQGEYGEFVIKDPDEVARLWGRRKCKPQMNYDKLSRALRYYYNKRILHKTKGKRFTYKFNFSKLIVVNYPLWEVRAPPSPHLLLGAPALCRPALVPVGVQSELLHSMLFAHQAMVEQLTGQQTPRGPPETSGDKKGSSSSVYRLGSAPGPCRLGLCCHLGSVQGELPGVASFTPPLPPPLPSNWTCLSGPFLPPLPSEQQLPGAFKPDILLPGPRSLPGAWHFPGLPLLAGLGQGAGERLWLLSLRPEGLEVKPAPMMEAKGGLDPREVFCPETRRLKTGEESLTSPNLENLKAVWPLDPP
Procedure, shortened: as §1

ETV3 = target: T7, ETV3 (Homo sapiens, UniProt P41162-2 1-143)
T7 sequence: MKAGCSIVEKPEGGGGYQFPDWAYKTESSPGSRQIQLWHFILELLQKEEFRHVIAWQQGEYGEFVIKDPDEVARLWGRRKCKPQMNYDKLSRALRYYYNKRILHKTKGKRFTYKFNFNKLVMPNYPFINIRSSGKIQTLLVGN
Procedure, shortened: as §1

**Q.** How did the binding signal (FLI1) turn out when GGACTC was run?
**A.** The binding signal was 1.08 fold enrichment (6-mer frequency, TF over GST control).

**Q.** What about the binding signal (GABPA) of the same sequence?
**A.** The binding signal was 1.07 fold enrichment (6-mer frequency, TF over GST control).

**Q.** What about the binding signal (ELF1) of the same sequence?
**A.** Its binding signal is 1.09 fold enrichment (6-mer frequency, TF over GST control).

**Q.** And the binding signal (EHF)?
**A.** The binding signal was 1.12 fold enrichment (6-mer frequency, TF over GST control).

**Q.** And the binding signal (SPIB)?
**A.** Its binding signal is 1.05 fold enrichment (6-mer frequency, TF over GST control).

**Q.** And the binding signal (ELK3)?
**A.** Its binding signal is 1.04 fold enrichment (6-mer frequency, TF over GST control).

**Q.** What about the binding signal (ETV5) of the same sequence?
**A.** Its binding signal is 1.08 fold enrichment (6-mer frequency, TF over GST control).

**Q.** What about the binding signal (SPIC) of the same sequence?
**A.** Its binding signal is 1.01 fold enrichment (6-mer frequency, TF over GST control).

**Q.** And the binding signal (ELF4)?
**A.** Its binding signal is 1.13 fold enrichment (6-mer frequency, TF over GST control).

**Q.** And the binding signal (ETV1)?
**A.** The binding signal was 1.07 fold enrichment (6-mer frequency, TF over GST control).

**Q.** What about the binding signal (ETV3L) of the same sequence?
**A.** The binding signal was 1.03 fold enrichment (6-mer frequency, TF over GST control).

**Q.** What about the binding signal (ETV3) of the same sequence?
**A.** Its binding signal is 1.08 fold enrichment (6-mer frequency, TF over GST control).
